Data published in PMC7862700, “An all-to-all approach to the identification of sequence-specific readers for epigenetic DNA modifications on cytosine”.

Key:
Experiment in all cases: DAPPL (digital affinity profiling via proximity ligation, sequencing); 10 mM Tris-HCl pH 7.5, 50 mM NaCl, 1 mM DTT, 4% glycerol, room temperature, 30 min; GST-TFs on glutathione beads, 16-mer random dsDNA library, 0.1% formaldehyde crosslink after washing; high values mean tight binding
Conditions in all cases: protein: recombinant; tags: N-terminal GST; dsDNA, one strand shown
FLI1 = biological target: T1, FLI1 (Homo sapiens, UniProt Q01543 1-452)
T1 sequence: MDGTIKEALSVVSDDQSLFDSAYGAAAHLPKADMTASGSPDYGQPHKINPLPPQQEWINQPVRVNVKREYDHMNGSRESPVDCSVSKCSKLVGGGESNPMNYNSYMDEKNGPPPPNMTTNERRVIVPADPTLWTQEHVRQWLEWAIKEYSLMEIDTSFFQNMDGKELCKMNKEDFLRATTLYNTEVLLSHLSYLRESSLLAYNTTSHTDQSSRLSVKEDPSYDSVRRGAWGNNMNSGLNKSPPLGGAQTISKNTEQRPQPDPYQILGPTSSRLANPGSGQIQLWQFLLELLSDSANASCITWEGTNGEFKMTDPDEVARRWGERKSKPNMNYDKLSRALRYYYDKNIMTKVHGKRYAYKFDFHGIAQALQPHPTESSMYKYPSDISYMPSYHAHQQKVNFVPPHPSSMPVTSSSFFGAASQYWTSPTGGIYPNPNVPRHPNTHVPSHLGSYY
Procedure, shortened: (§1)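 A tag-only sample was pooled with DNA-barcoded human transcription factors that had been expressed in yeast as GST fusions and captured on glutathione beads. The pools were incubated for 30 min at room temperature with 200 nmole of a random double-stranded 16-mer DNA library in Tris/NaCl/DTT/glycerol buffer, then washed, crosslinked with 0.1% formaldehyde, proximity-ligated (BsaI/T4 ligase, 1 h, 37 °C), PCR-amplified and sequenced on an Illumina NextSeq500. Binding signal is each hexamer's read frequency for a factor divided by its frequency for the tag-only sample.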

ELK1 = biological target: T2, ELK1 (Homo sapiens, UniProt P19419 1-428)
T2 sequence: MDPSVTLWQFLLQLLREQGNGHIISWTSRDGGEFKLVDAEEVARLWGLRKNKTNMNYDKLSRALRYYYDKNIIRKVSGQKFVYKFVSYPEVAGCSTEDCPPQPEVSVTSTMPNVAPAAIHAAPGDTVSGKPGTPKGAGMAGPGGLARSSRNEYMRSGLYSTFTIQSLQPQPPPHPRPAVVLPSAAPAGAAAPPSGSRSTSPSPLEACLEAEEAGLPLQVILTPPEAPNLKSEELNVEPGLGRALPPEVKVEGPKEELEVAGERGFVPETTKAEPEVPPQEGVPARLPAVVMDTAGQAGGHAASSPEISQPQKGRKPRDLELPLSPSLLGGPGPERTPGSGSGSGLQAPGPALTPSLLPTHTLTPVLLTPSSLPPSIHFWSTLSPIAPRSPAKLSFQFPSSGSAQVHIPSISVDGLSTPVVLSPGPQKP
Procedure, shortened: as §1

GABPA = biological target: T3, GABPA (Homo sapiens, UniProt Q06546 1-454)
T3 sequence: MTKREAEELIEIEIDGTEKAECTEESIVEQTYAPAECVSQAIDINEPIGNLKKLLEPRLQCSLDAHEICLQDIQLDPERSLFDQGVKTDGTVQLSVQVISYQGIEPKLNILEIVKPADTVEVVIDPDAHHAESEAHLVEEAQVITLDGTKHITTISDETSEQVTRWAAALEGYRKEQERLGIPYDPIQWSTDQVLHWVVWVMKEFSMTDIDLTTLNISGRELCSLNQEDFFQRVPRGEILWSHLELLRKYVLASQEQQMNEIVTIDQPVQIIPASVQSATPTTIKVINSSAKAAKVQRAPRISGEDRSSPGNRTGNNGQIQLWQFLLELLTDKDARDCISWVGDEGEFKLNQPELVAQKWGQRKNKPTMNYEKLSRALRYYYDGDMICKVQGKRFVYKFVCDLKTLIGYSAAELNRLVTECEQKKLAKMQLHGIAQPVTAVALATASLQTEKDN
Procedure, shortened: as §1

ERG = biological target: T4, ERG (Homo sapiens, UniProt P11308 1-479)
T4 sequence: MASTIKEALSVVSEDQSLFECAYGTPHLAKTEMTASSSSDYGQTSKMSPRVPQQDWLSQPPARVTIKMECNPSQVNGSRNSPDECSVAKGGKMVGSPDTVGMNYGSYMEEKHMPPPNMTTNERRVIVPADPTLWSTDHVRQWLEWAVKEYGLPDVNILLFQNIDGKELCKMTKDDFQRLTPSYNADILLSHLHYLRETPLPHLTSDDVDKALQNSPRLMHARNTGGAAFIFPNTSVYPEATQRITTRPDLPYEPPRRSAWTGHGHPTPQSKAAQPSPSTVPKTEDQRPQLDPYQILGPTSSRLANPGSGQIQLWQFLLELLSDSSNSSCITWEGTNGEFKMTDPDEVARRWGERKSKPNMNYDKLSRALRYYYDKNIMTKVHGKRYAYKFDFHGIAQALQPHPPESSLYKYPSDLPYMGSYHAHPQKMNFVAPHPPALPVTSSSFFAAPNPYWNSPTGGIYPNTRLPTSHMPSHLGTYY
Procedure, shortened: as §1

ELF1 = ELF1 (Homo sapiens, UniProt P32519 1-619)
Chain of ELF1 (P32519 whole entry): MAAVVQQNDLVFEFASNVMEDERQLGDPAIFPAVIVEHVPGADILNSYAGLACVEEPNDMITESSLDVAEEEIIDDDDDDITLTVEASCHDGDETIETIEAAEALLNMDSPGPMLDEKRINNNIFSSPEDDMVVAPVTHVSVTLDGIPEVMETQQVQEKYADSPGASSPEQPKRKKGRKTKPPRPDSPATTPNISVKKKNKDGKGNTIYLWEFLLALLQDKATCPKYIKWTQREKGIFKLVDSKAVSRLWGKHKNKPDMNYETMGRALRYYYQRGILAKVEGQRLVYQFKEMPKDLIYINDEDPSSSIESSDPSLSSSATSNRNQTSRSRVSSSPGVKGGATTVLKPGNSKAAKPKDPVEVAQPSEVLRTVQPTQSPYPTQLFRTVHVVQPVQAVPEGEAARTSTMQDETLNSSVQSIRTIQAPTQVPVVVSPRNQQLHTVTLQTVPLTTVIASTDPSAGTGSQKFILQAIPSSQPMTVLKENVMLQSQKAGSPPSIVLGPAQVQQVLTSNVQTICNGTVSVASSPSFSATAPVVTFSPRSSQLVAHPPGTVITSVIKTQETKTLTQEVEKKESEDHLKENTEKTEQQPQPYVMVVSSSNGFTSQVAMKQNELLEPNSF
Procedure, shortened: as §1

EHF = biological target: T5, EHF (Homo sapiens, UniProt Q9NZC4 1-300)
T5 sequence: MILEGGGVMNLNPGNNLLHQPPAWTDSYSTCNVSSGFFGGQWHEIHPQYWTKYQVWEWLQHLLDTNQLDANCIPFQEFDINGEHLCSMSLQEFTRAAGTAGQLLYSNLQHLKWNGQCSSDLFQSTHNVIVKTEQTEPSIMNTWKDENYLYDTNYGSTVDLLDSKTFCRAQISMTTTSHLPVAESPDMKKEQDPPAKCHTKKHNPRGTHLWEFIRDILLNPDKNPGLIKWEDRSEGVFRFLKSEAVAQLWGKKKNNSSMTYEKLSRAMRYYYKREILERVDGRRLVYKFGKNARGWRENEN
Procedure, shortened: as §1

SPI1 = SPI1 (Homo sapiens, UniProt P17947 1-270)
Procedure, shortened: as §1

SPIB = SPIB (Homo sapiens, UniProt Q01892 1-262)
Chain of SPIB (Q01892 whole entry): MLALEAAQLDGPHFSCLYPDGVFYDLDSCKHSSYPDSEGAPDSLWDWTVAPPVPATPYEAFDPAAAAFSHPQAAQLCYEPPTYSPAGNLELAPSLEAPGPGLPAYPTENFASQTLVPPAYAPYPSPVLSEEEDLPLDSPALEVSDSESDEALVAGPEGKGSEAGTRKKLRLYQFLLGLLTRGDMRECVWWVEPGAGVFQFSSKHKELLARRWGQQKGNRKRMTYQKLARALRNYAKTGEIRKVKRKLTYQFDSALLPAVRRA
Procedure, shortened: as §1

ELK3 = biological target: T6, ELK3 (Homo sapiens, UniProt P41970 1-407)
T6 sequence: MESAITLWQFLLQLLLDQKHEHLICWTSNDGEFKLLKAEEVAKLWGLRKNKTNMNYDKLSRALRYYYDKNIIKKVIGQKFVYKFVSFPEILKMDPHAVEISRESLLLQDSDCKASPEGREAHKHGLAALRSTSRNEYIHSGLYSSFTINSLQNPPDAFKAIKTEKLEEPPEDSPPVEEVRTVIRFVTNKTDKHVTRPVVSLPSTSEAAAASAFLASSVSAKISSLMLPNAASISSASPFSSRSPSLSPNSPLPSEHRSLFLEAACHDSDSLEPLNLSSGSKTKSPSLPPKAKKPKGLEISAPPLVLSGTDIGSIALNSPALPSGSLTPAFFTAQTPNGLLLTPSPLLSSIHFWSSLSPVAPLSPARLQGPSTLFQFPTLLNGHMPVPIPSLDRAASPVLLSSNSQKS
Procedure, shortened: as §1

Sequence: TTTGTT
- binding signal (FLI1): 1.26 fold enrichment (6-mer frequency, TF over GST control)
- binding signal (ELK1): 1.29 fold enrichment (6-mer frequency, TF over GST control)
- binding signal (GABPA): 1.31 fold enrichment (6-mer frequency, TF over GST control)
- binding signal (ERG): 1.28 fold enrichment (6-mer frequency, TF over GST control)
- binding signal (ELF1): 1.29 fold enrichment (6-mer frequency, TF over GST control)
- binding signal (EHF): 1.35 fold enrichment (6-mer frequency, TF over GST control)
- binding signal (SPI1): 1.22 fold enrichment (6-mer frequency, TF over GST control)
- binding signal (SPIB): 1.17 fold enrichment (6-mer frequency, TF over GST control)
- binding signal (ELK3): 1.3 fold enrichment (6-mer frequency, TF over GST control)
